This is a sample that favours compounds with a hit; in the whole collection about 9.4% have one here.
FLuc counter: inhibits or activates purified firefly luciferase, miR-21 counter-screen; AID 588342; P08659; Potency, µM (titrated, usually from 57.5 µM), for the others: top-dose activity change, negative = inhibition, usual class: inhibitors; 360,000 tested, 6.9% active; purified FLuc, Km substrates, luminescence inhibition;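 also: plate controls were vehicle for no effect and reference inhibitor for full effect; nearly all actives have a fitted effect of over 55% in size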
Target sequence (P08659 whole entry, looked up): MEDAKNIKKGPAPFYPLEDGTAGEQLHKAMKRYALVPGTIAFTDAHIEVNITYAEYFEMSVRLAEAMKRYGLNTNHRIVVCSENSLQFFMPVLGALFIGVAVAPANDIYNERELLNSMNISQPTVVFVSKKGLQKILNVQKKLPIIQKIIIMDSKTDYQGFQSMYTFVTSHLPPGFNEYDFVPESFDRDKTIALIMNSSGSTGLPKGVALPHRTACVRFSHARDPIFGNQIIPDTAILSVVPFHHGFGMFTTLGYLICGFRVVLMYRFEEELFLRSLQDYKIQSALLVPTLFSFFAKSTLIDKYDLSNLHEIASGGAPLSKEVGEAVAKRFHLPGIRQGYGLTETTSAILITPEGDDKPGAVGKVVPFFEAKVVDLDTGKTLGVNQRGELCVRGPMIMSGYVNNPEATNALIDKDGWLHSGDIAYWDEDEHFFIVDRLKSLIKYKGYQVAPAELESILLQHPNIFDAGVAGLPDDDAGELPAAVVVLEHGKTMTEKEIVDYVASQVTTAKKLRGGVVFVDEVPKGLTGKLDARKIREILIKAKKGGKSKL
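Purified P. pyralis luciferase (10nM final) with 10uM D-luciferin and 10uM ATP (Km levels) in 50mM Tris acetate pH 7.5, 10mM Mg acetate, 0.01% Tween-20, 0.05% BSA; qHTS 6-point titration, ~60 µM downward; luminescence read.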
Rab9 promoter act: activators of Rab9 promoter | Huh7 Rab9 promoter-luciferase reporter, luminescence, 24 h | Potency, µM (highest dose often 9.22 µM), for the others: at the top dose activation, negative = inhibition, usual class: activators | 320,000 tested, 2.8% active | AID 485297; also: % of control where 0% means no effect; nearly all actives have a fitted effect of over 60% in size
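Luminescence read-out: Huh7 cells stably expressing Rab9-luciferase, treated 24 h with compound at 37 °C, then lysed with luciferase reagent for 10 min at ambient before reading.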
ELG1 DNA repair: ELG1-dependent DNA repair inhibition | HEK293T ELG1-luciferase reporter, luminescence, 16 h; DNA damage induced by 5-fluorouridine | Potency, µM (titrated, usually from 46.1 µM), for inactives: at the highest dose activity change, negative = inhibition, hits mostly inhibitors | 330,000 tested, 2.3% active; also: % is scaled to controls: 0 for no effect and ±100 for the full control effect; nearly all actives have a fitted effect of over 55% in size
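Reporter activity after DNA damage by 5-fluorouridine is monitored. Compound-treated cells incubate 16 hr at 37 °C, then ONE-Glo is added for 30 min before luminescence reading.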
NPC1 promoter act: activates the NPC1 promoter; Huh7 NPC1 promoter luciferase reporter, 24 h; Potency, µM (top dose mostly 9.22 µM), inactives show top-dose activation, hits mostly activators; 320,000 tested, 2.4% active; AID 485313; also: % of control where 0% means no effect; nearly all actives have a fitted effect of over 60% in size
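Readout is luciferase luminescence, reflecting NPC1 promoter activation in stably transfected Huh7 cells after 24 h compound exposure at 37 °C in reduced-serum medium with 10% FBS.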
ELG1 genotox: inducers of genotoxicity in HEK293T ELG1-luciferase cells; HEK293T ELG1-luciferase reporter, luminescence, 16 h; Potency, µM (doses to about 46 µM), without a hit: at the highest dose activity change, positive = activation, actives largely listed as activators; 330,000 tested, 1.3% active; AID 504466; also: % of control where 0% means no effect; nearly all actives have a fitted effect of over 60% in size
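Genotoxicity was scored as increased ELG1-luciferase reporter signal, measured by ONE-Glo luminescence (30 min, room temperature). Compound or vehicle exposure of the HEK293T reporter cells lasted 16 hr at 37°C.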
SMN2 splice enh: SMN2 splice variant enhancement | HEK293 SMN2-luciferase splicing reporter, luminescence, 30-36 h | Potency, µM (top dose mostly 46.1 µM), for inactives: top-dose activity change, positive = activation, actives largely listed as activators | 210,000 tested, 2.8% active; also: % of control where 0% means no effect; nearly all actives have a fitted effect of over 55% in size
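HEK293 cells carry an SMN2 […]–luciferase reporter in which exon 7 inclusion puts luciferase in frame. Cells were plated 10-12 h before compound addition, then incubated 30-36 h at 37C. ONE-Glo luminescence was read; sodium butyrate at 4.5 mM final served as control.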
* = called active by the depositor; ? = inconclusive; . = no result given; [ ] = another dose, or the depositor's remark. Calls follow the shape of the dose curve; as a rule, active = well fitted curve in the direction sought with a large enough effect; inconclusive = small, poorly fitted or top-dose-only effect, or another doubt; inactive = no such curve, though single readings can be large; an effect the other way counts as inactive or inconclusive. Potency is read from the fitted curve at half-maximal effect.

SMILES	FLuc counter	Rab9 promoter act	ELG1 DNA repair	NPC1 promoter act	ELG1 genotox	SMN2 splice enh
O=C(CSc1nc2ccccc2[nH]1)NCc1ccc(F)cc1	-4%	-1%	-10%	2%	-2%	12%
Cc1cccc(N(CC(=O)N(C)Cc2ccccc2)S(=O)(=O)c2ccccc2)c1C	2%	.	.	.	.	-2%
CCOc1ccc(Nc2oc(/C=C/c3cc(OC)c(OC)c(OC)c3)nc2C#N)cc1	1%	.	.	.	.	24%
CC(=O)N[C@@H]1CONC1=O	.	.	.	.	.	-4%[9.22 µM]
Clc1ccc(OCCCCCN2CCCC2)c(Br)c1	-5%	-2%	3%	0%	-4%	-36%
Cn1cccc1C(=O)Nc1nc(-c2ccccn2)cs1	8.5µM*	1.8µM*	?	2µM*	16%	25%
O=C(N=Nc1ccc(NOC(=O)c2ccccc2Br)cc1)c1ccccc1O	8.5µM*	?	?	?	3%	-29%
CCCCn1nc(C(=O)NCC(c2cccs2)N2CCOCC2)c2ccccc2c1=O (centres undefined)	1%	-5%	18µM*	-2%	-8%	.
Cn1cccc1C(=O)N1CCC2(CC1)CN(C(=O)Nc1cccc(C#N)c1)C2	.	.	.	.	.	-9%
N/C(=N\OC(=O)/C=C/c1ccc(Br)cc1)c1ccccn1	9.5µM*	2.2µM*	?	1.8µM*	?	18µM*
Cc1ccc(-c2cc(C(=O)Nc3ccc(SC(F)F)cc3)no2)cc1F	-13%	.	.	.	.	.
CC(=O)c1cc(-c2ccccc2)n(CCC(=O)Nc2cc(C)cc(C)c2)c1C	-10%	.	.	.	.	.
CCOC(=O)/C(N=Nc1ccc2c(c1)OCO2)=C(\C)O	13µM*	2.5µM*	?	4µM*	?	11µM*
CSc1cccc(NC(=O)c2ccccn2)c1	11µM*	4µM*	?	?	?	?
O=C(/C=C/c1ccc(OCCCF)cc1)Nc1ccnc(-c2ccncc2)n1	?	-1%	?	0%	-9%	-85%
O=C(c1ccco1)N1CCC2(CC1)CN(c1cccc(-c3ccccc3)c1)C2	.	.	.	.	.	-47%
COc1ccc(-c2nc3cc(C)ccn3c2NC(=O)c2cccc(F)c2)cc1	?	.	.	.	.	14%
O=C(Nc1nccs1)C1CCCN(S(=O)(=O)c2cccc3cccnc23)C1 (centres undefined)	1%	0%	23µM*	0%	-18%	-6%
O=C(COC(=O)C1CCC1)c1c[nH]c2ccccc12	11µM*	2%	0%	-1%	1%	.
CC1(C)Cc2ccccc2C(/C(=N\Nc2cccc(Cl)c2)C(N)=O)=N1	-4%	-13%	16µM*	-5%	-5%	-34%
COc1cc(CNC(C)(C)CO)ccc1OCC(=O)NC(C)(C)C	2%	1%	-9%	-3%	1%	12%
COC(=O)[C@@]1(Cc2ccccc2)[C@H]2c3cc(C(=O)N(C)C)n(Cc4ccccn4)c3C[C@H]2CN1C(=O)c1ccccc1	.	.	.	.	.	-20%
O=C(Nc1nc(-c2ccccn2)cs1)c1cc2ccccc2o1	5.4µM*	4%	?	9%	-8%	-77%
COc1ccc(OCC(=O)Nc2cccc(NC(=O)c3ccco3)c2)cc1	12µM*	5%	-5%	6%	-2%	.
C[C@]12c3[nH]c4ccc(Cl)cc4c3CCN1C(=O)[C@@H](CC(=O)NCc1cccc(C(F)(F)F)c1)C[C@@H]2C(=O)N1CCCCC1	.	.	23µM*	.	-8%	.
SMILES	FLuc counter	Rab9 promoter act	ELG1 DNA repair	NPC1 promoter act	ELG1 genotox	SMN2 splice enh
CCCN1Cc2cccc(C(=O)Nc3cccc(C(=O)OCC)c3)c2C1=O	?	.	.	.	.	-5%
O=C(N/N=C/c1ccc(F)cc1)c1ccc(Br)cc1	9.5µM*	27%	?	23%	14%	7%
Cc1cc(C(=O)Nc2cccc(C(=O)O)c2)oc1C	0.54µM*	?	?	?	?	1.6µM*
O=C(NC1CC1)C1CCCN1S(=O)(=O)c1ccc2ccccc2c1 (centres undefined)	0%	-6%	-14%	-4%	-1%	11µM*
COC(=O)c1ccccc1NC(=O)CN(c1ccc(Cl)cc1)S(=O)(=O)c1ccc(OC)cc1	-8%	.	.	.	.	-6%
COc1ccc(C(=O)Nc2nnc(-c3cccs3)s2)cc1	1.2µM*	0.79µM*	?	1µM*	0.52µM*	7.1µM*
CN(CCCS(=O)(=O)[O-])c1ccc(/C=C/c2ccc3ccccc3[n+]2C)cc1	-11%	-3%	4%	-5%	-1%	.
CC(=O)N/N=C(/C)c1ccc(NC(=O)c2csc(C)c2C)cc1	11µM*	1.4µM*	?	2.8µM*	12µM*	.
Cc1ccsc1C(=O)NNC(=S)NCC(C)C	-2%	-5%	-4%	-3%	0%	25%
O=C(Nc1nccs1)c1ccc2c(c1)C(=O)N(Cc1cccnc1)C2=O	24µM*	2%	?	1%	-4%	.
CCOc1ccccc1CNC(=O)CC(C)n1ccc(C)n1 (centres undefined)	2%	.	.	.	.	.
CCN1CCN(C(=O)/C=C/c2ccc(C)cc2)CC1	-8%	16%	3%	11%	15%	.
O=C(COC(=O)c1cc2ccccc2o1)c1ccccc1	6µM*	-2%	16%	-2%	?	-7%
c1ccc2c(c1)Nc1ccncc1S2	-9%	-11%	18µM*	18%	-5%	.
CC(C)OC(=O)c1ccc(NC(=O)CSc2nc3ncccc3[nH]2)cc1	17µM*	13%	-21%	1%	1%	-19%
COc1cc2nc(C3CCC3)nc(N3CCN(c4ccccn4)CC3)c2cc1OC	-4%	-1%	10µM*	-2%	-7%	11%
CN(C)S(=O)(=O)c1cccc(-c2cn3ccccc3n2)c1	-11%	26%	?	14%	2%	1%
CC1CCCN(C(=O)c2cc3c(=O)n4ccccc4nc3s2)C1 (centres undefined)	17µM*	?	?	?	16µM*	.
CCOC(=O)c1c(C)[nH]c(C)c1C(=O)CSc1nnc(-c2ccncc2)n1Cc1ccccc1	0%	23%	?	5%	-9%	-8%
CCCc1cc(C(=O)Nc2cc(Br)ccc2O)no1	?	25%	?	16%	13µM*	?
CCc1ccc(-n2c(C)cc(/C=N/NC(=O)OC)c2C)cc1	19µM*	2%	24%	1%	14%	3%[1.84 µM]
COc1ccc(N(C)C(=O)CCn2cnc3onc(-c4ccc(F)cc4)c3c2=O)c(OC)c1	3%	.	.	.	.	.
Cc1ccc(C)c(NC(=O)CN2CCSc3ccc(S(=O)(=O)N4CCCC4)cc32)c1	2%	.	.	.	.	.
N#C/C(=C/c1cccc(O)c1)C(=O)NCc1ccc(Cl)cc1	-4%	3%	?	11%	10%	.
